Bioassay records from PubChem BioAssay.
TGFb inhibitor: TGF-b pathway inhibition; HepG2 CAGA-GFP TGF-b/SMAD3 reporter, GFP fluorescence, 18 h; TGF-beta stimulated, 500 pg/mL final; Potency, µM (titrated, usually from 46.1 µM), without a hit: at the highest dose activity, negative = inhibition, hits mostly inhibitors; hit rate 1.2% among 410,000; AID 588855; further: on the % scale 0 is the no-effect control and ±100 the full control effect; nearly all actives have a fitted effect of over 65% in size
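Inhibition was scored as loss of TGF-beta-induced (500 pg/mL final, 18 hours, 37 degrees C) GFP in HEPG2 cells carrying a CAGA-GFP reporter, in DMEM with 1% FBS. Well GFP was summed per cell; Activity was normalised to unstimulated and stimulated DMSO wells, then concentration-response fitting.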
KB-V1 cytotox: kills drug-selected multidrug resistant KB-V1 cells; KB-V1 MDR cells viability, CellTiter-Glo, 72 h; Potency, µM (top dose mostly 46.1 µM), actives largely listed as cytotoxic; hit rate 3.4% among 400,000; AID 1347076; further: on the % scale 0 is the no-effect control and ±100 the full control effect; nearly all actives have a fitted effect of over 60% in size
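Compound-treated KB-V1 multidrug-resistant cells, 72 h, 37 degrees C; viability by CellTiter-Glo. Fitted qHTS curves give the values.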
ATXN2 expr inh: reduces ATXN2 reporter expression in HEK-293 cells; HEK-293 ATXN2-luciferase reporter, luminescence, 24 h; Potency, µM (highest dose often 57 µM), inactives show at the top dose activity change, negative = inhibition, hits mostly inhibitors; hit rate 0.72% among 360,000; further: on the % scale 0 is the no-effect control and ±100 the full control effect; nearly all actives have a fitted effect of over 55% in size
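qHTS (up to 57 uM final) was run with 24 h compound exposure of reporter cells at 37 °C. Each well was multiplexed: SteadyGlo luminescence measured ATXN2-luciferase expression after a fluorogenic Gly-Phe-AFC viability readout (25 uM final).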
KB-3-1 tox: KB-3-1 parental cell cytotoxicity. KB-3-1 viability, CellTiter-Glo ATP luminescence, 72 h. Potency, µM (highest dose often 46.1 µM), hits mostly cytotoxic. hit rate 1.4% among 400,000; further: on the % scale 0 is the no-effect control and ±100 the full control effect; nearly all actives have a fitted effect of over 60% in size
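KB-3-1 cells, DMEM (no phenol red) + 10% FBS; compound by pin transfer, 72 h, 37 °C. Readout: CellTiter-Glo luminescence after 10 min. Data normalized, curve-fitted.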
HepG2 tox: counter-screen for TGF-b inhibitors: cytotoxicity in HepG2 cells. HepG2 CAGA-GFP viability, ATP luminescence, 18 h. Potency, µM (doses to about 46.1 µM), for the others: at the highest dose activity change, negative = cytotoxicity, actives largely listed as cytotoxic. hit rate 0.76% among 410,000. AID 588856
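HepG2 CAGA-GFP cells (1000/well, DMEM with 1% FBS) received compound, then TGF-beta at 500 pg/mL final, and were incubated 18 hours at 37 degrees C. Viability was read by CellTiter-Glo luminescence. Media-only wells were set as complete cell-killing and DMSO as no toxicity.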
ATXN viability: viability counter-screen for ATXN expression inhibitors; Potency, µM (top dose mostly 56.7 µM), actives largely listed as cytotoxic; AID 651635; S2 cells (HEK-293 line with an ATXN2-luciferase reporter) viability, CellTiter-Fluor protease fluorescence, 24 h; hit rate 0.49% among 400,000; further: nearly all actives have a fitted effect of over 40% in size
Numbers without * were called inactive; i = inactive; u = inconclusive; x = no result given; ! = not active in a repeat. Rows were chosen to be rich in hits. Some 5.9% of all compounds tested hit in one or more screens of this group. The call rests on the fitted dose curve; in most records, active means well fitted curve in the direction sought with a large enough effect; inconclusive means small, poorly fitted or top-dose-only effect, or another doubt; inactive means no such curve, though single readings can be large; an effect the other way counts as inactive or inconclusive. Potency means the concentration at half of the fitted maximal effect.

SMILES	TGFb inhibitor	KB-V1 cytotox	ATXN2 expr inh	KB-3-1 tox	HepG2 tox	ATXN viability
CCCSCCCNC(=O)c1ccc(Cn2c(=O)c3cccn3c3cccnc32)cc1	-10%	x	x	x	-7%	x
CC(C)c1ccc(NC(=O)C2CCCN(S(=O)(=O)c3ccc4[nH]c(=O)ccc4c3)C2)cc1 (stereo not given)	x	x	x	x	-15%	x
Oc1ccc(CNc2ccccc2)c2cccnc12	u	i	-35%	u	-52%	i
COc1cccc(F)c1C(C[N+](=O)[O-])c1c(N)n(C)c(=O)n(C)c1=O (stereo not given)	4µM*	u	x	u	-123%	20µM*
O=C(CN1C(=O)COc2ccc(S(=O)(=O)N3CCCC3)cc21)N1CCN(c2ccc(F)cc2)CC1	-2%	u	-8%	i	-16%	i
Cc1sc2nc(SCc3nnc(-c4cccs4)o3)n(C3CCCC3)c(=O)c2c1C	-27%	21µM*	-12%	i	-18%	i
COC(=O)c1ccccc1NS(=O)(=O)c1cc2c3c(c1)CC(=O)N3CCC2	u	i	x	i	3%	x
CCC(C)(C)C1CCc2[nH]nc(C(=O)NC3CCCC3)c2C1 (stereo not given)	0%	i	10%	i	-46%	i
Cc1ccc(S(=O)(=O)N2CCC(=O)N(CCOCc3ccc(C(F)(F)F)cc3)CC2)cc1	11µM*	u	u	i	-23%	u
COc1cccc(NC(=O)CSc2c(C)cnc3c2c(=O)n(C)c(=O)n3C)c1	9%	i	21%	i	-5%	i
C=C1C(=O)OC2C1CCC(C)=C1C(=O)C3OC3(C)C12 (stereo not given)	4.5µM*	u	7.1µM*	u	4.5µM*	8.9µM*
O=C(CSc1nnc(Cn2nnc3ccccc32)o1)Nc1ccc(Cl)cc1	27%	i	3%	i	3%	i
CCn1c(=N)n(CC(=O)c2ccc(Cl)c(Cl)c2)c2ccccc21	u	16µM*	-1%	u	-70%	i
Cn1c(=O)[nH]c(=O)c2c1nc(CN1CCN(c3cccc(Cl)c3)CC1)n2CCc1ccccc1	u	u	-17%	i	-51%	i
CN(C)c1ncnc2c1ncn2-c1ccccc1	-1%	u	32%	i	-19%	i
Cc1cccc2sc(N(CCN(C)C)C(=O)c3ccc4c(c3)OCCO4)nc12	-24%	x	x	x	-22%	x
CCOc1cc(NS(=O)(=O)c2ccccc2)c(OCC)cc1NC(=O)c1ccco1	0%	15µM*	-8%	i	4%	i
O=C(Nc1ccncc1)c1sc2ccccc2c1Cl	-30%	8.2µM*	29%	i	-28%	i
Cc1ccc(-c2nc(CSCC(=O)N3CCN(c4ccccn4)CC3)c(C)o2)cc1	u	u	u	u	1%	u
Nc1ccc(C(=O)N/N=C/c2cn(Cc3ccccc3)c3ccccc23)cc1	2.8µM*	29µM*	-18%	u	0%	i
O=C(CNC(=O)c1ccco1)N=Nc1c(O)n(CCc2ccccc2)c2ccccc12	u	3.7µM*	x	1.3µM*	-1%	u
O=C(CSc1nc2ccc(Nc3nc(N4CCOCC4)nc(N4CCOCC4)n3)cc2s1)N1CCOCC1	-7%	i	2%	i	1%	i
CN(C)c1ncc(S(=O)(=O)c2ccccc2)c(-c2ccc(Cl)cc2Cl)n1	-5%	15µM*	4%	i	12%	i
OC1(c2ccc(OC(F)F)cc2)CSC(=Nc2cccnc2)N1Cc1ccco1 (stereo not given)	-17%	i	u	i	-21%	u
c1cc2cc(-c3c(-c4ccc5c(c4)OCO5)noc3-c3ccsc3)ccc2[nH]1	u	21µM*!	14%	u	-85%	i
SMILES	TGFb inhibitor	KB-V1 cytotox	ATXN2 expr inh	KB-3-1 tox	HepG2 tox	ATXN viability
Cc1cccc(-c2nc3cc(NC(=O)C4CCCO4)ccc3o2)c1 (stereo not given)	-24%	13µM*	-17%	i	-42%	i
O=C(CNC(=O)c1ccccc1O)N/N=C/c1cc(Br)ccc1OC(=O)/C=C/c1ccco1	-22%	u	u	u	-12%	i
COc1cccc(C(C(=O)NC2CCCC2)N(Cc2ccco2)C(=O)c2ccco2)c1OC (stereo not given)	-20%	2.9µM*	-6%	i	-15%	i
COc1ccc(CNC(=O)c2cc3c(=O)n(Cc4cccs4)ccc3nc2C)cc1	-10%	i	u	18µM*	-10%	i
COc1cccc(/C=N/NC(=O)c2cc(-c3ccccn3)nc3ccccc23)c1O	-24%	u	5µM*	u	-3%	u
COc1ccc(-c2cc(COc3ccccc3)on2)cc1	7%	i	59%	i	-5%	i
Cc1cccc(N(C)C(=O)CCNS(=O)(=O)c2ccc3c(c2)CCN3C(=O)C2CC2)c1	-4%	i	3%	i	-19%	i
O=C(N/N=C/c1ccc[nH]1)c1ccc(O)cc1	7%	i	18%	i	-3%	i
C=CCN1c2ccc(Br)cc2C(=O)CS1(=O)=O	u	u	2%	u	-12%	i
O=C(Nc1nc2c(F)cc(F)cc2s1)c1ccc([N+](=O)[O-])o1	-1%	i	-2%	10µM*	-25%	u
CC1(C)CCC(=O)N2CC[C@H]3C[C@H](OC(=O)Nc4ccccc4)C[C@@H]1[C@H]32	-3%	18µM*!	47%	i	-13%	i
COc1cccc(NC(=O)CCNS(=O)(=O)c2ccc3c(c2)CCCC(=O)N3)c1	2%	u	10%	i	3%	i
Cc1cccc(CCNC(=O)c2cc3c(s2)-c2c(C)cccc2OC3)c1	1%	i	1%	i	-1%	i
Cc1ccc(O)c(-c2cc(-c3cccc(F)c3)n[nH]2)c1	22µM*	u	29%	u	-84%	i
O=C(COc1ccccc1-c1nc(-c2ccccc2)no1)Nc1cccc([N+](=O)[O-])c1	1%	x	x	x	-3%	x
CCCCCCCCCNC(=O)[C@H](NC(=O)COc1ccccc1)[C@@H]1NC(C(=O)OC)C(C)(C)S1 (stereo not given in full)	11µM*	i	9%	i	-6%	u
Cc1cc(C)c2oc(C(=O)Nc3c(C(=O)c4ccccc4)oc4ccccc34)cc(=O)c2c1	15%	i	2%	i	5%	i
COCCNc1oc(/C=C/c2ccc(F)cc2)nc1C#N	x	x	x	x	1%	x
COc1ccc(OC)c(C2C=C(c3ccc(C)c(C)c3)Nc3nnnn32)c1 (stereo not given)	0%	6.5µM*	-28%	6.5µM*	-8%	i
